The text below walks through data of PMC5540273 (PLoS ONE, 2017).
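Further: kd values determined as follow-up on hits from a single-replicate KINOMEscan panel screen.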

In turn, `CN1C(=O)C(Nc2ccc(Cl)c(C(=O)O)c2)=C(c2ccc(Cl)cc2)C1=O` [SB-404290] came in with a Kd with PKN1 of over 10 µM.

With `COc1cc2ncn(-c3cc(OCC4CCCO4)c(C(N)=O)s3)c2cc1OC` (stereo not drawn) [GSK204607], the Kd is 13 nM in the assay with PLK1, 4.4 nM in the assay with PLK2, 40 nM in the assay with PLK3 and over 10 µM in the assay with PRKCI.

In the assay on PRKCI, `CC(C)(C)c1ccc(C(=O)Nc2cn3cc(Cl)ccc3n2)cc1` displayed a Kd of over 10 µM.

The Kd is the equilibrium constant for the complex coming apart.
